The list is not random: actives were taken first. Their share in the collection is about 3.3%.
14-3-3 Bad PPI: inhibitors of 14-3-3 zeta/Bad binding, primary screen, biochemical, TR-FRET, bovine 14-3-3 zeta. actives 0.71% (n = 220,000). 14-3-3 protein zeta/delta (Bos taurus), P63103. inhibition, % at 21.7 µM. TR-FRET 14-3-3zeta/Dy647-pBad peptide displacement, 1 h;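 active = inhibition above about 70%, limit read from the data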;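 note: 0% = full 14-3-3 plus peptide FRET controls and 100% = background without 14-3-3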
Target sequence (P63103 whole entry, looked up): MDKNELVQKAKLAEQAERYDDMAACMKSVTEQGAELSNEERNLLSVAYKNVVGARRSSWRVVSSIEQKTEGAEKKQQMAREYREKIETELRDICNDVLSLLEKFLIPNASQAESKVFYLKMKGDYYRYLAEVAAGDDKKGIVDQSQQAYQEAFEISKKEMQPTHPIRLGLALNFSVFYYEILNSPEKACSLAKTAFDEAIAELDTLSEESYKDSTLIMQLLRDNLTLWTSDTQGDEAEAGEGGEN
Mcl1-Noxa inh: Mcl-1/Noxa binding inhibitors, primary screen, biochemical, TR-FRET, 1536-well. Induced myeloid leukemia cell differentiation protein Mcl-1 (Homo sapiens), Q07820. TR-FRET Mcl-1/Noxa peptide binding, 2 h. inhibition, % at 21.7 µM. actives 1.5% (n = 220,000). AID 1022, 2008;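 active = compounds that cut the protein-peptide binding signal by more than 50% relative to plate controls in a single-dose test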;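 note: His-tagged Mcl-1 with rhodamine Noxa BH3 peptide and terbium anti-His antibody; 0% = Mcl-1 plus Noxa peptide wells and 100% = peptide-only wells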
p47phox inh: p47phox/p22phox peptide binding inhibitors, primary screen, biochemical, uHTS, NADPH oxidase regulatory subunit; AID 1274, 2008; actives 0.53% (n = 220,000); inhibition, % at 24.7 µM; fluorescence polarization, 2 h; Neutrophil cytosol factor 1 (Homo sapiens), P14598;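 note: 0% = p47phox with labelled peptide and 100% = labelled peptide alone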
Target sequence (P14598 whole entry, looked up): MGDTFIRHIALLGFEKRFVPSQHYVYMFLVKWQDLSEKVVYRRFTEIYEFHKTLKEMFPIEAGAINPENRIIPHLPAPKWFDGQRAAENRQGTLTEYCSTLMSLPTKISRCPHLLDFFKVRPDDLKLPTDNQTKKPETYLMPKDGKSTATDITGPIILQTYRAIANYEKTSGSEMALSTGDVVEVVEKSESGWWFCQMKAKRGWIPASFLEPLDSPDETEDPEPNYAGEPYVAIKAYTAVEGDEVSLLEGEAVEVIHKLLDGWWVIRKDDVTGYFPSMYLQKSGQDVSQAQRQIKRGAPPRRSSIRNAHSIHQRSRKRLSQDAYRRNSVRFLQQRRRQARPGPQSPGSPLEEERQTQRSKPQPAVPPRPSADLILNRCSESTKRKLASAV
Mcl-1 Bim block: inhibitors of Bim peptide binding to Mcl-1, primary screen, biochemical, bead-based flow cytometry, multiplex; Induced myeloid leukemia cell differentiation protein Mcl-1 (Homo sapiens), Q07820; Bim peptide-Mcl-1 binding; inhibition, % at 10 µM; actives 0.1% (n = 190,000); AID 1009, 2008; in the data active = inhibition above about 40%;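 note: 0% = no compound tracer wells and 100% = peptide blocker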
eIF4E-4G inh: eIF4E–eIF4G protein interaction inhibitors, primary screen, biochemical, uHTS, TR-FRET, eIF4GI fragment | Eukaryotic translation initiation factor 4E (Mus musculus) + Eukaryotic translation … | TR-FRET eIF4E-eIF4GI(517-606) binding, 2 h | inhibition, % at 21.7 µM | actives 0.37% (n = 220,000);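 note: 0% = full FRET control wells and 100% = background wells lacking eIF4GI fragment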
Mcl1-Bid inh: Mcl-1/Bid binding inhibitors, primary screen, biochemical, TR-FRET, 1536-well; AID 1021, 2008; actives 0.97% (n = 220,000); inhibition, % at 21.7 µM; TR-FRET Mcl-1/Bid-Dy647 peptide binding;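 active = compounds that cut the binding signal by more than half at the single screening dose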;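 note: His-tagged Mcl-1 with europium anti-His antibody binding Bid BH3 peptide; 0% = Mcl-1 plus peptide wells and 100% = peptide-only wells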
* marks the source's active call; other numbers are inactive results; nt = not tested or not shown; [ ] = dose if it differs, or a comment.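 Rule for the calls, unless noted: active = inhibition above about 30% (limit read from the data); inactive = the rest.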

SMILES | 14-3-3 Bad PPI | Mcl1-Noxa inh | p47phox inh | Mcl-1 Bim block | eIF4E-4G inh | Mcl1-Bid inh
Cc1cc(C)c(N)c(C(=O)O)c1 | 58 | 13 | -9 | nt | -1 | 61*
CC1C(=O)N(c2ccc(S(=O)(=O)N(C)C)cc2)C1(/C=C/c1ccccc1)C(=O)NC1CCCC1 (centres undefined) | 4 | 3 | -9 | -1 | 22 | -21
O=C(NCc1ccc(F)cc1)C1CCN(c2cnccn2)CC1 | -1 | 14 | -8 | 0 | 2 | -35
CC(CCc1ccccc1)NC(=O)CCCCCNc1nc(=S)[nH]c2ccccc12 (centres undefined) | -14 | 12 | -7 | -3 | -1 | -44
Cc1ccc(S(=O)(=O)n2[nH]c(=O)cc2N)cc1 | -3 | 3 | 4 | -1 | 0 | -13
COc1ccc(-c2cc3nc4ccccc4n3c(N)c2C#N)cc1 | 71* | 81* | 19 | nt | 1 | 72*
O=C(NC(=S)Nc1nc2c(s1)CSc1ccccc1-2)c1ccccc1 | 7 | 73* | -17 | -1 | -7 | -18
COc1ccc(N2CCN(C(CNC(=O)C(=O)NCc3cccs3)c3ccco3)CC2)cc1 (centres undefined) | 2 | 29 | -5 | -2 | 9 | -38
CCOC(=O)N1CCC(NC(=O)c2ccc3c(c2)sc2nc(-c4ccccc4)cn23)CC1 | nt | -17 | -17 | -2 | nt | -32
O=C(COC(=O)c1cccnc1Nc1cccc(C(F)(F)F)c1)NC1CCS(=O)(=O)C1 (centres undefined) | 5 | -10 | -26 | -2 | 0 | -29
COc1ccc(NC(=O)c2c3c(nc4ccccc24)CCC3)cc1S(=O)(=O)N1CCOCC1 | -3 | 67* | 6 | -1 | 19 | -99
O=C(c1ccc(C(F)(F)F)cc1)C1CCCN(C(=O)CCN2CCCO2)C1 (centres undefined) | 26 | 5 | -11 | -3 | 2 | -24
CC(=O)Nc1ccc(S(=O)(=O)NCC(CCC(=O)O)C(F)(F)F)cc1 (centres undefined) | 0 | 60* | 6 | 1 | -2 | -3
COc1ccc(CN2CCN(C(=O)c3cc(OC)c(OC)c(OC)c3)CC2)cc1OC | 21 | 13 | -4 | 0 | 8 | 33
CN(C)c1ccc(C(c2nnnn2C(C)(C)C)N2CCc3ccccc3C2)cc1 (centres undefined) | 13 | 68* | -7 | 0 | -1 | -10
CC(C)NC(=O)/C(C#N)=C/c1ccc(N(C)C)o1 | 4 | 6 | -5 | nt | 6 | -45
Cc1cccc(NC(=O)Cn2cnc3ccccc3c2=O)c1C | 92* | 2 | -3 | 2 | 3 | -6
CN(C)c1ccc(NC(=O)c2sc(SCC(=O)Nc3nccs3)nc2N)cc1 | 5 | 66* | -7 | -5 | 8 | -29
O=C1C2CC=C(Cl)CC2C(=O)N1CCCCCCN1C(=O)C2CC=C(Cl)CC2C1=O (centres undefined) | 11 | 55* | -28 | 1 | 13 | -27
CN1CCN(S(=O)(=O)c2ccc(NC(=O)Cc3cccs3)cc2)CC1 | -6 | 13 | -22 | 0 | -4 | -35
Cc1nc(S/C(=C\c2ccc(-c3ccc(C(=O)O)c(Cl)c3)o2)C(=O)O)n[nH]1 | 86* | 93* | -17 | nt | 10 | 55*
COc1ccccc1N1CCN(C(=O)c2ccc(Cn3c(=O)[nH]c4ccsc4c3=O)cc2)CC1 | 5 | -4 | -2 | nt | 3 | -27
Cc1cc(/C=N/NC(=O)C(=O)NCc2ccccn2)c(C)n1-c1ccccc1 | -15 | 7 | -6 | -4 | -32 | -58
Cc1ccc(Cn2nc(C)c(NC(=O)CSc3nc4c(c(C(F)(F)F)n3)CCc3ccccc3-4)c2C)cc1 | 66 | 34 | 50* | -3 | 30* | 74*
COc1ccc(C2CC(=O)Oc3c(C(CCN4CCCC(C)C4)c4ccc(N(C)C)cc4)c(OC)cc(OC)c32)cc1 (centres undefined) | 0 | 15 | 9 | nt | 43* | -98
SMILES | 14-3-3 Bad PPI | Mcl1-Noxa inh | p47phox inh | Mcl-1 Bim block | eIF4E-4G inh | Mcl1-Bid inh
COc1ccc(-c2noc(CSc3nc(N)c(-c4ccccc4)c(=O)[nH]3)n2)cc1OC | 12 | 15 | -10 | -2 | 46*[fluorescence artefact?] | -11
O=C(C[n+]1ccc2ccccc2c1)c1cccc2ccccc12 | 17 | 24 | -6 | 3 | 11 | -31
Cc1ccc(/C=c2\sc3nc(-c4ccco4)nn3c2=O)o1 | 1 | 77* | -79 | 5 | 11 | 25
CCOC(=O)c1cc(-c2ccccc2)sc1NC(=O)COC(=O)c1ccc(Cl)c(S(N)(=O)=O)c1 | 10 | 14 | -6 | 3 | 7 | 19
Cc1ccc(C(=O)OCc2nnc(-c3ccccc3)o2)o1 | 10 | 10 | 17 | -4 | 1 | -16
COC(=O)C1=C(C(=O)OC)C(c2cc(Br)ccc2O)c2sc(=O)[nH]c2S1 (centres undefined) | -11 | 87* | -19 | -1 | 3 | 7
CNC(=O)c1csc(-c2ccc(Cl)cc2)n1 | -11 | 11 | -6 | 1 | -5 | -19
O=C(NCc1ccc2c(c1)OCO2)c1ccc2c(c1)OCCO2 | 3 | 3 | -3 | -1 | 69* | -13
CSc1cccc(NC(=O)Nc2nc3c(C)cccc3s2)c1 | 1 | -4 | -11 | nt | -2 | -6
Cc1c(C(=O)N2c3ccccc3Sc3ccccc32)cccc1[N+](=O)[O-] | 9 | 12 | 2 | -2 | 5 | 0
Cc1cc(C)c2c(c1)c(C)cc1nnc(SCC(=O)c3cccs3)n12 | 73* | -3 | 2 | -3 | 0 | -15
O=C(c1ccccc1)c1ccc(OCCOCCN2CCN(Cc3ccccc3)CC2)cc1 | 58 | 11 | 14 | -1 | 4 | 29
COCCCN(C(=O)Nc1cccc(Cl)c1)C(C)c1ccccn1 (centres undefined) | 73* | 10 | 11 | -3 | 2 | -8
Cc1ccc(CSc2nc3ccccc3c(=O)[nH]2)cc1 | 71* | 7 | -12 | -2 | -3 | -49
CCSc1ccc2nnc(-c3cccc(F)c3)n2n1 | 3 | 18 | 3 | -6 | 56* | -19
Cc1ccc(C(=O)NC(=S)Nc2ccc(NC(=O)c3cccs3)cc2)cc1[N+](=O)[O-] | 15 | 42 | -38 | -6 | 10 | 52*
COc1cc(/C=C(\C#N)C(=O)Nc2ccccc2C(=O)O)cc(Cl)c1OC | -2 | 8 | -28 | 1 | 0 | -29
CCCCCc1cc(=O)oc2c(C(CCN3CCCCC3)c3ccc4c(c3)OCO4)c(OC)cc(OC)c12 (centres undefined) | 6 | 7 | -5 | nt | 1 | -33
CCN=C1S/C(=C\c2ccc(-c3cccc(C(=O)O)c3)o2)C(=O)N1CC | -9 | 35 | -14 | 4 | 3 | -22
O=C(Nc1ccc(-c2nc3ccc(NC(=O)c4cccs4)cc3[nH]2)cc1)c1cccs1 | 82*[fluorescence artefact?] | 65* | -15 | -11 | -41 | 84*
N#Cc1cnn(-c2cccc(Cl)c2)c1N | -17 | -7 | -3 | 2 | 1 | -7

High-throughput results: PubChem BioAssay, several laboratories
